# A selection: hits, their analogues and other compounds. The true share with any hit is near 3.3%.
# esBAF inh: Bmi1 luciferase reporter increase in mESCs, primary screen, esBAF inhibitor project, mouse ES cells, Bmi1 luciferase knock-in, single point. actives 2% (n = 350,000). 24 h; 100% = twice the neutral-well signal. reporter increase, % at 12.5 µM; in the data active = activation above about 40%; inconclusive = no clear call, values can overlap the other calls;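 note: 0% = median of the plate's neutral control wells and 100% = double that signal; a rise in the Bmi1 reporter signal indicates esBAF inhibition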
# MITF TRPM1 HTS: activators of MITF-driven TRPM1 promoter reporter, primary screen, cell-based, SK-MEL-5, luciferase, single point | SK-MEL-5 TRPM1-promoter luciferase, 24 h; % of positive control, neutral wells = 0 | activation, % at 12.5 µM | actives 0.75% (n = 300,000);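 active = mean activation of at least 80% with every replicate also reaching 80%; inconclusive = mean reaches 80% but some replicate falls short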;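 note: 0% = neutral control wells and 100% = parthenolide positive control wells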
# FXN GAA850 act: FXN promoter activators, primary screen, cell-based, luciferase luminescence, HEK293 lucGAA850; HEK293 lucGAA850 FXN promoter luciferase reporter, 24 h; percent of 10 µM SAHA response; activation, % at 6 µM; actives 0.56% (n = 360,000);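 active = activation above the average of all compounds screened plus 3 SD, cutoff fixed separately per campaign, cut at about 7.5% in these data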;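 note: 0% = DMSO wells and 100% = 10 µM SAHA wells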
# Statin myotox sup: suppressors of statin myotoxicity in C2C12 myotubes, primary screen, cell-based, single point, plate reader | rescue of ATP level, % at 7.49 µM | actives 0.78% (n = 330,000) | AID 602340, 2012 | C2C12 myotubes + simvastatin, ATP luminescence, 48 h; scaled: DMSO 0, geranylgeraniol control 100;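 active = mean ATP rescue above about 67%, or every replicate alone reaching that limit, limit read from the data, passing the limit was not always enough; inconclusive = no clear call, values can overlap the other calls; inactive = mean under the limit and some replicate under it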;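 note: myotubes were challenged with 10 µM simvastatin during compound exposure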
# Wnt act: Wnt/beta-catenin pathway activators, primary screen, cell-based, plate reader, single point | Wnt/beta-catenin reporter cell assay, activator | activation, % at 9.35 µM | actives 1.2% (n = 300,000) | AID 743398, 2014; in the data active = activation above about 30%, passing the limit was not always enough; inconclusive = no clear call, values can overlap the other calls;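 note: 0% = neutral control wells and 100% = positive control wells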
# * hit, by the source's call; ? = inconclusive; . = no result shown; ! = a repeat was not active.
SMILES,esBAF inh,MITF TRPM1 HTS,FXN GAA850 act,Statin myotox sup,Wnt act
O=c1[nH]c(-c2ccccc2)nnc1-c1ccccc1,25,32,3,-9,32*
O=C(O)c1ccc(-n2c(-c3cc(-c4ccco4)[nH]n3)n[nH]c2=S)cc1,-4,0,1,8,.
C[C@H](O)C#Cc1cnc2c(c1)C(=O)N([C@H](C)CO)C[C@H](C)[C@H](CN(C)C(=O)Nc1ccc(F)cc1)O2,4,.,.,-15,.
CC(C)(C)C(=O)/C=C/c1ccc(Oc2ccccc2)cc1,34,79,4,-18,33*
N/C(=N\OC(=O)c1ccc2ccccc2c1)c1ccccc1Cl,65*,?,2,1,47*
CCOC(=O)N1CCN(C(=O)CSc2ncnc3sccc23)CC1,8,1,2,10,-3
O=C(Cc1nc2ccccc2[nH]1)c1ccc([N+](=O)[O-])cc1,.,59,5,.,58*
Oc1ccc(Cl)cc1-c1cc(-c2ccccc2)n[nH]1,27,1,1,9,-1
Cc1ccc(/C=N/NC(=O)c2ccco2)cc1,.,.,3,.,39*
Cc1c(C(=O)Nc2ccncc2)sc2nc(-c3ccccc3)cn12,-5,.,-1,-14,3
CCc1nc2sc(C(C)=O)c(N)c2c2c1CCCC2,.,.,-1,.,-1
C[C@@H]1CN([C@@H](C)CO)C(=O)c2cccc(NC(=O)Nc3ccc(C(F)(F)F)cc3)c2O[C@@H]1CN(C)S(=O)(=O)c1ccc(Cl)cc1,15,.,.,56,.
Cc1ccccc1-c1cc(-c2ccccc2O)n[nH]1,-29,26,6,-10,55*
COCCN(Cc1nc(-c2ccc(-c3ccccc3)cc2)oc1C)C(C)C,65*,36,3,1,16
c1ccc(CSCc2cn3ccccc3n2)cc1,70*,72,5,7,19
CCCNC(=O)N1C[C@@H](C)[C@H](OC)CN(C)C(=O)c2cc(NC(=O)C3CCC3)ccc2OC[C@@H]1C,-2,.,.,-2,.
Cc1c(OCc2ccc([N+](=O)[O-])cc2)ccc2c3c(c(=O)oc12)CCC3,.,112*,5,.,-1
C#Cc1cccc(NC(=O)c2ccc(Cl)cc2Cl)c1,53*,94*,5,2,22
C[C@H]1CN([C@@H](C)CO)C(=O)c2cc(-c3ccc(C(=O)N(C)C)cc3)cnc2O[C@@H]1CN(C)C(=O)CN(C)C,4,.,.,7,.
COc1ccc(C2/C(=C(/O)c3ccccc3)C(=O)C(=O)N2CCO)cc1 (stereo not given),4,8,0,87*,.
N#Cc1ccc(C(=O)NC2=NCCS2)cc1,48*,62,3,3,13
COc1ccc2c(CN3CCCCCCC3)cc(=O)oc2c1,48*,.,.,-12,1
Cc1nnc(NC(=O)CSc2nnc(NC(=O)C(C)(C)C)s2)s1,7,10,-1,8,-1
C[C@@H]1CN([C@H](C)CO)C(=O)c2cc(Br)cnc2O[C@@H]1CN(C)CC1CC1,-2,.,.,14,.
Cc1cc(Nc2ccccc2)nc(NCc2ccccc2)n1,.,-5,1,.,8
SMILES,esBAF inh,MITF TRPM1 HTS,FXN GAA850 act,Statin myotox sup,Wnt act
O=C(COc1ccc2c(c1)CCC2)N1CCc2ccccc21,78*,.,6,-10,60*
Cc1ccc(CSc2nnc(-c3cccc4ccccc34)o2)cc1,-3,-16,3,-3,0
Cc1ccsc1/C=N/NC(=O)Nc1ccccc1,.,107*,3,.,16
CCOc1ccc2cc(C#N)c(SCC(=O)N3CCC(C)CC3)nc2c1,-2,-1,0,-23,-5
O=C(NCCOC(=O)c1ccncc1)c1ccccc1,-4,-3,3,87*,.
O=C1OC(c2ccccc2)=N/C1=C\N1CCCCC1,85*,86*,6,23,-1
COc1ccccc1Nc1nc(C)cs1,16,89*!,1,-6,0
CN(C)/C=C1\C(=O)N(c2ccc([N+](=O)[O-])cc2)N=C1c1ccccc1,53*,36,6,-2,.
CCCNC(=O)N(C)C[C@@H]1Oc2cc(C3=CCCCC3)ccc2S(=O)(=O)N([C@@H](C)CO)C[C@@H]1C,1,.,.,95*,.
COc1ccc(NC(=S)N(CCc2ccc(OC)c(OC)c2)Cc2ccccn2)cc1,1,-10,1,-3,0
NCC[C@@H]1CC[C@H](NC(=O)Nc2ccc(F)cc2)[C@H](CO)O1,3,.,.,2,.
C[C@@H]1CCCCO[C@@H](CN(C)S(=O)(=O)c2cccs2)[C@@H](C)CN([C@H](C)CO)C(=O)c2cc(NC(=O)Nc3cccc4ccccc34)ccc2O1,3,.,.,-11,.
Cn1c(O)c(/C=N/NC(=O)c2cc3ccccc3cc2O)c2ccccc21,47*,.,1,-71,8
CC(=O)NC(CC(=O)O)c1ccccc1 (stereo not given),-8,5,3,-6,-2
NC(=O)c1c(NC(=O)c2cccs2)sc2c1CCCCCC2,105*,118*,2,-40,.
Cc1cc(C(=O)CSc2nc3ccccc3o2)c(C)n1C1CC1,36,.,1,-7,.
CCOC(=O)c1sc(Nc2ccccc2)nc1C,78*,94*,6,-9,.
CCc1ccc(OCC(=O)N2CCc3ccccc32)cc1,47*,61,5,2,28
O=C1/C(=C\c2ccsc2)N2CCC1CC2,0,3,0,0,33*
CS(=O)(=O)N(CC(=O)NCc1ccccc1)C1CCCCC1,0,2,0,120*,.
Cc1ccc(-c2nc(N)s[n+]2-c2ccccc2)cc1,.,10,4,.,53*
COCCn1c(C)cc(C(=O)COC(=O)c2cncc(Br)c2)c1C,20,53,3,98*,2
COCC#Cc1ccc2c(c1)O[C@H](CN(C)S(=O)(=O)c1cccc(F)c1)[C@@H](C)CN([C@H](C)CO)S2(=O)=O,7,.,.,-29,.
COc1ccc(-n2c(C)cc(C=O)c2C)cc1Cl,9,6,1,102*,-6
COc1ccc(S(=O)(=O)N(C)C[C@@H]2Oc3ccc(NC(=O)Nc4cccc5ccccc45)cc3CC(=O)N([C@H](C)CO)C[C@@H]2C)cc1,1,.,.,4,.
O=C(C[C@H]1CC[C@@H](NC(=O)c2ccc3c(c2)OCO3)[C@@H](CO)O1)NCc1ccc(Cl)cc1,-9,.,.,-4,.
Cc1cccc(NC(=O)CCSc2ccccc2)c1C,.,16,3,.,52*
O=C(c1cnccn1)N1CCN(C/C=C/c2ccccc2)CC1,0,1,0,102*,.
COc1cc2ccccc2cc1C(=O)NCC(c1cccs1)N(C)C (stereo not given),.,123*,3,.,28
CNC(=O)C[C@@H]1CC[C@H]2[C@H](COc3ccc(NC(=O)c4cnccn4)cc3C(=O)N2C)O1,6,.,.,3,.
